Sampled rows, rich in hits. Any-hit rate of the full collection: about 4%.
KKLEB cytotox = cytotoxicity in KKLEB CF airway cells, primary screen, cytotoxicity control for CF NF-kB inhibitor project, cell-based, uHTS, fluorescence assay plates; KKLEB CF airway cells viability, ATPlite luminescence, overnight; active compounds read low; cells stimulated with P. aeruginosa culture filtrate; activity change (cytotoxicity), % at 5 µM; actives 0.36% (n = 360,000); AID 602141, 2011;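 active = corrected activity change at or below -50% at 5 µM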
TROY NFkB inh = inhibitors of TROY-driven NF-kB signaling, primary screen, Q293 LMP1-TROYcd cells, NF-kB luciferase, uHTS; actives 0.98% (n = 360,000); Q293 LMP1-TROYcd NF-kB luciferase reporter, 4 h; inhibition, % at 10 µM;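 active = compounds whose plate-normalised and pattern-corrected inhibition of the luciferase reporter signal at the single screening dose is 50% or more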
Peg3 promoter = Peg3 promoter-driven luciferase inhibitors, primary screen, cell-based, HeLa, luciferase luminescence. actives 1.7% (n = 360,000). AID 588405, 2011. inhibition, % at 20 µM. HeLa PEG-Prom luciferase reporter, overnight;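 active = inhibition of at least 50% at 20 µM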
HIF-2a block = HIF-2a reporter inhibitors, primary screen, luminescence, 786-0 RCC cells; 786-0 RCC cells HIF-2a reporter, luciferase luminescence, overnight; inhibition, % at 18.8 µM; actives 0.72% (n = 360,000); AID 624352, 2012;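 active = inhibition of the luminescence signal of 40% or more relative to plate controls, in a single-dose primary screen at 18.75 µM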
TWEAK-Fn14 inh = inhibitors of TWEAK-Fn14 signaling, primary screen, luciferase reporter cells, uHTS; TWEAK-stimulated Fn14 reporter cells, luciferase luminescence, 8 h; inhibition, % at 10 µM; actives 2% (n = 360,000); AID 1159606, 2016; in the data active = inhibition above about 50%
CF NFkB block = inhibitors of PAF-induced NF-kB signaling, primary screen, cell-based, GFP fluorescence, uHTS; KKLEB NF-kB-GFP reporter, GFP fluorescence overnight; inhibition, % at 5 µM; AID 588850, 2011; actives 0.86% (n = 360,000);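 active = at least 50% inhibition at 5 µM, scaled per plate between neutral and stimulator controls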;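 also: PAF is a Pseudomonas aeruginosa culture filtrate used as stimulus; plate controls were PAF-stimulated DMSO wells for no effect and unstimulated DMSO wells for full effect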
Active calls of the source: *.

How did N/C(=N\OC(=O)c1ccc(Cl)cc1Cl)c1ccc(Cl)cc1 do in these assays?
KKLEB cytotox: -10.2; TROY NFkB inh: 67.3*; Peg3 promoter: -200.7; HIF-2a block: -52.9; TWEAK-Fn14 inh: 71.2*; CF NFkB block: -16.3

How did O=S(=O)(c1ccccc1)N1CCN(Cc2cccc(Cl)c2)CC1 do in these assays?
KKLEB cytotox: 7.1; TROY NFkB inh: 20.6; Peg3 promoter: 1.9; HIF-2a block: 12.5; TWEAK-Fn14 inh: 78.6*; CF NFkB block: 0.6

What do the screens show for `CCCc1cc(=O)oc2cc(C)cc(OCC(=O)Nc3cccnc3)c12`?
KKLEB cytotox: -3.3; TROY NFkB inh: 4.3; Peg3 promoter: 86.9*; HIF-2a block: 12.4; TWEAK-Fn14 inh: -25.8; CF NFkB block: -17.8

Results for Cc1cccc(NC(=O)c2cc3ccccc3c(=O)o2)n1 ?
KKLEB cytotox: -7.7; TROY NFkB inh: -34.5; Peg3 promoter: -145.3; HIF-2a block: -236.8; TWEAK-Fn14 inh: 50.7*; CF NFkB block: -27.9

What do the screens show for `c1ccc(-c2nnsc2-c2ccccc2)cc1`?
KKLEB cytotox: -12.2; TROY NFkB inh: 16.3; Peg3 promoter: 14.7; HIF-2a block: 8.8; TWEAK-Fn14 inh: -20.3; CF NFkB block: 17.4

What do the screens show for `Cc1cccc(/C(N)=N/OC(=O)c2ccc3c(c2)OCO3)c1`?
KKLEB cytotox: -14.7; TROY NFkB inh: 42.6; Peg3 promoter: -66.2; HIF-2a block: -214.1; TWEAK-Fn14 inh: 62.8*; CF NFkB block: -3.9

How did Cc1ccccc1COc1cccc(/C=N/NC(=O)c2nnn(-c3nonc3N)c2C)c1 do in these assays?
KKLEB cytotox: -12.8; TROY NFkB inh: -5.6; Peg3 promoter: 74.3*; HIF-2a block: -8.8; TWEAK-Fn14 inh: -30.2; CF NFkB block: 32.4

What do the screens show for `COC(=O)C1CCN(C(=O)c2ccc(OC)c(S(=O)(=O)N3CCCc4ccccc43)c2)CC1`?
KKLEB cytotox: 2.8; TROY NFkB inh: -3.0; Peg3 promoter: 12.5; HIF-2a block: 16.7; TWEAK-Fn14 inh: 18.2; CF NFkB block: -24.9

How did COc1ccc2oc(C(=O)Nc3ccccn3)c(C)c2c1 do in these assays?
KKLEB cytotox: 0.2; TROY NFkB inh: 7.8; Peg3 promoter: -174.3; HIF-2a block: -90.7; TWEAK-Fn14 inh: 52.0*; CF NFkB block: -40.5

Results for Cc1cc(C)n(-c2nc(SCCN(C)C)c3c4c(sc3n2)CCCC4)n1 ?
KKLEB cytotox: -31.0; TROY NFkB inh: 17.0; Peg3 promoter: 82.6*; HIF-2a block: -270.6; TWEAK-Fn14 inh: -40.7; CF NFkB block: 12.4

Results for O=C(Nc1ccc2[nH]c(=O)[nH]c2c1)c1ccc([N+](=O)[O-])o1 ?
KKLEB cytotox: 8.1; TROY NFkB inh: -9.0; Peg3 promoter: 9.3; HIF-2a block: 15.8; TWEAK-Fn14 inh: 11.2; CF NFkB block: -2.3

What do the screens show for `Cc1cc(C(=O)CSc2nnc(-c3ccco3)o2)c(C)n1CC1COc2ccccc2O1` (centres undefined)?
KKLEB cytotox: -3.1; Peg3 promoter: 23.1; HIF-2a block: 24.4; TWEAK-Fn14 inh: 85.5*; CF NFkB block: 17.6

How did Cc1ccc(NC(=O)c2ccc3c(=O)n4c(nc3c2)CCCCC4)nc1 do in these assays?
KKLEB cytotox: 11.5; TROY NFkB inh: -62.9; Peg3 promoter: -132.5; HIF-2a block: -157.5; TWEAK-Fn14 inh: -8.8; CF NFkB block: -9.8

What do the screens show for `Cc1cc(N=Nc2ccc(C)c(N=Nc3cc(C)c(N)cc3N)c2)c(N)cc1N`?
KKLEB cytotox: 1.1; TROY NFkB inh: 49.1; Peg3 promoter: -51.2; HIF-2a block: -76.4; TWEAK-Fn14 inh: 69.1*; CF NFkB block: -9.7

Results for CC(C)c1ccc(CNc2nc(NCC3CC3)nc3ccsc23)cc1 ?
KKLEB cytotox: -33.5; TROY NFkB inh: 40.8; Peg3 promoter: 53.9*; HIF-2a block: 12.3; TWEAK-Fn14 inh: 39.7; CF NFkB block: 30.9

What do the screens show for `Cc1ccc(Cn2cc(CN3CC(N(C)C)CS3(=O)=O)nn2)cc1` (centres undefined)?
TROY NFkB inh: 5.9; HIF-2a block: -12.3; TWEAK-Fn14 inh: 9.2

What do the screens show for `CN(Cc1ccccc1)C(=O)COC(=O)CCN1C(=O)C2CC=CCC2C1=O` (centres undefined)?
KKLEB cytotox: 7.7; TROY NFkB inh: -14.1; Peg3 promoter: 7.6; HIF-2a block: 5.7; TWEAK-Fn14 inh: 19.0; CF NFkB block: -8.1

What do the screens show for `C=CCn1cnc2c(oc3ccccc32)c1=O`?
KKLEB cytotox: 1.1; TROY NFkB inh: -22.9; Peg3 promoter: -63.7; HIF-2a block: -124.1; TWEAK-Fn14 inh: -0.5; CF NFkB block: -5.3

Results for O=C(NCc1cccnc1)/C(=C/c1ccc(-c2cccc(C(F)(F)F)c2)o1)NC(=O)c1ccccc1 ?
KKLEB cytotox: -4.9; TROY NFkB inh: 3.2; Peg3 promoter: 25.4; HIF-2a block: 17.3; TWEAK-Fn14 inh: 31.2; CF NFkB block: -6.4

Results for COc1ccc(CNCc2cc(Cl)ccc2O)cc1 ?
KKLEB cytotox: -2.8; TROY NFkB inh: -27.7; Peg3 promoter: -53.9; HIF-2a block: -12.5; TWEAK-Fn14 inh: -21.7; CF NFkB block: -10.9

How did CCc1ccc(/C=C2/SC(=S)N(CCCC(=O)Nc3cccc(C(=O)O)c3)C2=O)cc1 do in these assays?
KKLEB cytotox: -17.9; TROY NFkB inh: -7.8; Peg3 promoter: -28.4; HIF-2a block: 23.0; TWEAK-Fn14 inh: -17.9; CF NFkB block: 23.7

Results for N/C(=N\OC(=O)CSc1ccccc1)c1ccncc1 ?
KKLEB cytotox: -19.7; TROY NFkB inh: -38.6; Peg3 promoter: -209.5; HIF-2a block: -213.4; TWEAK-Fn14 inh: -20.9; CF NFkB block: 6.2

Results for O=C(CSc1ncccc1-c1nc2ccccc2[nH]1)N1CCc2ccccc21 ?
KKLEB cytotox: -13.1; TROY NFkB inh: 61.7*; Peg3 promoter: -53.4; HIF-2a block: -59.2; TWEAK-Fn14 inh: 67.1*; CF NFkB block: -9.8

Results for CC(C)CC(N)c1csc(NC(=O)Nc2ccccc2-c2ccccc2)n1 (centres undefined) ?
KKLEB cytotox: -10.0; TROY NFkB inh: 7.6; Peg3 promoter: 103.7*; HIF-2a block: 2.5; TWEAK-Fn14 inh: 1.9; CF NFkB block: 2.1

Results for COc1ccc(CNC(=O)C(c2ccc(C)o2)N(Cc2cccs2)C(=O)Cc2cccs2)cc1 (centres undefined) ?
KKLEB cytotox: 3.2; TROY NFkB inh: -7.0; Peg3 promoter: 59.5*; HIF-2a block: 5.4; TWEAK-Fn14 inh: 8.7; CF NFkB block: 9.7

What do the screens show for `Cc1nn(-c2ccccc2)c(N2CCCC2)c1/C=N/NC(=O)c1cc(-c2ccccn2)nc2ccccc12`?
KKLEB cytotox: -6.7; TROY NFkB inh: 3.9; Peg3 promoter: 56.8*; HIF-2a block: 16.2; TWEAK-Fn14 inh: 31.0; CF NFkB block: 40.4

Results for COc1ccccc1-c1cc(C(F)(F)F)nc(S(=O)(=O)CCCC(=O)NC(C)C)n1 ?
KKLEB cytotox: -93.9*; TROY NFkB inh: -5.2; Peg3 promoter: 112.7*; HIF-2a block: 89.7*; TWEAK-Fn14 inh: 38.7; CF NFkB block: 88.2*

Results for CCCN(CC(=O)Nc1ccccc1OC)C(=O)c1ccc(COc2ccccc2)o1 ?
KKLEB cytotox: -1.7; TROY NFkB inh: 8.8; Peg3 promoter: -3.5; HIF-2a block: 5.4; TWEAK-Fn14 inh: 4.0; CF NFkB block: 0.1

Screening results deposited in PubChem by Sanford-Burnham Center for Chemical Genomics.
